This is an account of results in PubChem BioAssay (Tox21).

Molecules are shown by their SMILES. Records with an inconclusive call do not appear. Active and inactive are the calls of the source. Unless noted, the call rests on the fitted dose curve; in most records, active means well fitted curve in the direction sought with a large enough effect in the repeat runs; inconclusive means weak or mixed curves; inactive means no such curve, though single readings can be large; an effect the other way counts as inactive or inconclusive.

Test [1] in a line: qHTS assay to identify small molecule antagonists of the androgen receptor (AR) signaling pathway using the MDA cell line in the presence of 0.5 nM R1881 - cell viability counter screen (AID 1259242). Further: nearly all actives have a fitted effect of over 45% in size. In outline:
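qHTS format. MDA-kb2 (MMTV-luc, AR/GR responsive) + cpd + 0.5 nM R1881 final, 16 hr 37C/0% CO2 → CellTiter-Fluor 30 min → fluorescence intensity.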
A general note: In qHTS, concentration-response curves come from the screen itself.

Test [2] deals with Estrogen receptor (Homo sapiens) (UniProt P03372). In words: qHTS assay to identify small molecule antagonists of the estrogen receptor alpha (ER-alpha) signaling pathway using the BG1 cell line in the presence of 0.1 nM 17-beta-estradiol (AID 1259244). Further: nearly all actives have a fitted effect of over 50% in size. The method in brief: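 Reporter is a stably transfected luciferase under four estrogen responsive elements in VM7Luc4E2 cells expressing native full-length ER-alpha; inhibition of 0.1 nM (final) 17beta-estradiol-driven signal over 22 h is read by luminescence.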
Estrogen receptor (Homo sapiens), sequence (P03372 whole entry, looked up): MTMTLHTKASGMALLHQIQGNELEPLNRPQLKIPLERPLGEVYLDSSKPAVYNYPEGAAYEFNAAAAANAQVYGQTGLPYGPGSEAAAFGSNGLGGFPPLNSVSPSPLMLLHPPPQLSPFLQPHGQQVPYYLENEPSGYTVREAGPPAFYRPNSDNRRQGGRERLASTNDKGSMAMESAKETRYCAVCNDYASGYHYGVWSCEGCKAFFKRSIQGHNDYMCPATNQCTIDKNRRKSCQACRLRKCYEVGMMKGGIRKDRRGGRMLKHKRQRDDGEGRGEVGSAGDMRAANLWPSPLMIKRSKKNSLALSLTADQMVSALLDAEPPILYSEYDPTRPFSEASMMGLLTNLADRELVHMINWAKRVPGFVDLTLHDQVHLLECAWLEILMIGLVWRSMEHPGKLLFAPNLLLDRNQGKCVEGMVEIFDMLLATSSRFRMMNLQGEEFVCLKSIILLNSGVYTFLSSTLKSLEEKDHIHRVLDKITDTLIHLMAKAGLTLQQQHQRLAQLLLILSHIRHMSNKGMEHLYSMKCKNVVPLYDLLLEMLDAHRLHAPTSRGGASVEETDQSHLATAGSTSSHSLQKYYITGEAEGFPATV

A short description of test [3]: qHTS assay to identify small molecule HDAC inhibitors (AID 1259364).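 Further: wild-type HCT-116 cells with endogenous class I/II HDAC activity; top concentration of the series differs between compounds; nearly all actives have a fitted effect of over 45% in size.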 The method in brief: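 Quantitative high-throughput format: overnight-seeded HCT-116 cells got compounds for 2 hr at 37C; HDAC-Glo I/II reagent added, 30 min RT, luminescence measured.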
The nature of test [4]: qHTS assay to identify small molecule HDAC inhibitors - cell viability counter screen (AID 1259365). Further: series mostly up to about 92 µM; nearly all actives have a fitted effect of over 50% in size. The method in brief: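 Wild-type HCT-116 cells, 1,500/well, cultured overnight, then compound-treated 2 h at 37 C. Viability measured as ATP luminescence with CellTiter-Glo after 30 min at room temperature.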
Test [5] in a line: qHTS assay to identify small molecule agonists of the sonic hedgehog signaling (Shh) pathway - cell viability counter screen (AID 1259366). Further: nearly all actives have a fitted effect of over 50% in size. The method in brief: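 NIH/3T3-derived Gli1-Luc reporter cells, 2,000 per well, received compound after 4 h and were treated about 23 h at 37C. Viability measured in the same wells by CellTiter-Fluor fluorescence after 1 h.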
A short description of test [6]: qHTS assay to identify small molecule antagonists of the sonic hedgehog signaling (Shh) pathway - cell viability counter screen (AID 1259367). Further: nearly all actives have a fitted effect of over 55% in size. In outline:
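Fluorescence read-out (CellTiter-Fluor, 1 hr at 37C) taken after 23 hr compound treatment of 3T3 Gli1-Luc cells stimulated with conditioned medium. Cells were seeded at 2,000 per well and pre-incubated 4 hr.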

Test [7] is described as follows: qHTS assay to identify small molecule agonists of the sonic hedgehog signaling (Shh) pathway (AID 1259368; calls by dose curve;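 further: NIH/3T3-derived 3T3Gli1-Luc cells carrying a stable Gli1-driven firefly luciferase reporter; series mostly up to about 92 µM; nearly all actives have a fitted effect of over 15% in size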). In outline:
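Quantitative high-throughput format using a Gli1-driven firefly luciferase reporter line derived from NIH/3T3 cells. After a 24 hr compound treatment at 37 C and 5% CO2, luminescence reported Gli1 response element activity.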

Test [8] can be described thus: qHTS assay to identify small molecule antagonists of the sonic hedgehog signaling (Shh) pathway (AID 1259369; calls by dose curve; further: nearly all actives have a fitted effect of over 45% in size; further: potency means the concentration at half of the fitted maximal effect). The method in brief:
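Stable Gli1-Luc reporter NIH/3T3 clone; quantitative HTS in stimulated mode with conditioned medium. Luminescence measured after 24hr compound treatment at 37 C.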

Test [9] in a line: qHTS assay to identify small molecule agonists of the androgen receptor (AR) signaling pathway in the presence of an antagonist - cell viability counter screen (AID 1259379).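 Further: MDA-kb2 human breast cancer cells carrying an MMTV luciferase reporter; series mostly up to about 92 µM; nearly all actives have a fitted effect of over 25% in size.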 In outline:
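Nilutamide-containing (3.0uM final) MDA-kb2 cultures, 3,000 cells/well, were treated with compounds across 15 concentrations. After 16 hr at 37C with no CO2, cell viability was determined by CellTiter-Fluor fluorescence in the luciferase assay wells.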

Test [10] is described as follows: qHTS assay to identify small molecule agonists of the estrogen receptor beta (ER-beta) signaling pathway - cell viability counter screen (AID 1259380). Further: nearly all actives have a fitted effect of over 30% in size. In outline:
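Steps: plate ER-beta-UAS-bla HEK293T cells, rest 6 hr; add compounds in DMSO; incubate 16 hr at 37C, 5% CO2; add FRET substrate 2 hr; add CellTiter-Glo, wait 30 min at room temperature; read luminescence.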

A short description of test [11]: qHTS assay to identify small molecule antagonists of the estrogen receptor beta (ER-beta) signaling pathway - cell viability counter screen (AID 1259382). Further: series mostly up to about 92 µM; nearly all actives have a fitted effect of over 55% in size. The method in brief:
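Viability is scored by CellTiter-Glo luminescence (30 min, room temperature) in ER-beta-UAS-bla HEK293T wells already read for reporter fluorescence. Compound exposure lasts 16 hr at 37C alongside 1nM 17-beta-estradiol in charcoal-stripped serum medium.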

The target of test [12] is Estrogen receptor (Homo sapiens) (UniProt P03372). In words: qHTS assay to identify small molecule agonists of the estrogen receptor alpha (ER-alpha) signaling pathway in the presence of an antagonist (AID 1259383; calls by dose curve; further: top concentration of the series differs between compounds; nearly all actives have a fitted effect of over 15% in size). In outline:
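Readout was ERE-driven luciferase luminescence in VM7Luc4E2 cells, which express full-length ER-alpha endogenously. Compounds were tested at 15 concentrations for 22hr alongside 10.0nM ICI-182,780 (final concentration).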

A short description of test [13]: qHTS assay to identify small molecule agonists or antagonists of the thyroid stimulating hormone receptor (TSHR) signaling pathway - wild type cell line counter screen (AID 1259384; calls by dose curve). The method in brief:
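Wild-type Hek293 cells, 800/well, 18 h at 37C, then compound with Ro20-1724 for 30 min RT. cAMP by HTRF (cAMP-d2/anti-cAMP cryptate), 1 h RT, fluorescence read. 15 concentrations, triplicates.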

The target of test [14] is Thyrotropin receptor (Homo sapiens) (UniProt P16473). As to the kind of experiment: qHTS assay to identify small molecule antagonists of the thyroid stimulating hormone receptor (TSHR) signaling pathway (AID 1259385; calls by dose curve; further: nearly all actives have a fitted effect of over 20% in size). In outline:
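TSHR-HEK293 cells (800/well) plated 18 h, then compounds with Ro20-1724 and TSH at 1.5 ng/mL final, 30 min at room temperature. cAMP quantified by HTRF (cAMP-d2/anti-cAMP-cryptate, 1 h); 15 concentrations in triplicate.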

Test [15] in a line: qHTS assay to identify small molecule agonists of the estrogen receptor alpha (ER-alpha) signaling pathway in the presence of an antagonist - cell viability counter screen (AID 1259386).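 Further: series mostly up to about 92 µM; cells exposed to compounds for 22 h at 37 °C before the viability read; nearly all actives have a fitted effect of over 30% in size.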 In outline:
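In this counter screen, compound effects on VM7Luc4E2 viability were tested in the presence of the antagonist ICI-182,780 at 10.0nM final. Compounds were dosed at 15 concentrations, exposure lasted 22hr, and the CellTiter-Fluor signal was read.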

Test [16] addresses Estrogen receptor beta (Homo sapiens) (UniProt Q92731). As to the kind of experiment: qHTS assay to identify small molecule agonists of the estrogen receptor beta (ER-beta) signaling pathway (AID 1259377; active means well fitted activation curve with a large enough effect in the signal ratio in the repeat runs, not every such curve was filed as active; the % refers to the signal ratio). In outline: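 ER-beta-UAS-bla HEK293T cells in medium with 2% charcoal-stripped FBS were exposed to compounds for 16 h at 37C. Beta-lactamase reporter activity was read as fluorescence after 2 h with LiveBLAzer B/G FRET substrate at room temperature.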

Test [17] has the same target. As to the kind of experiment: qHTS assay to identify small molecule antagonists of the estrogen receptor beta (ER-beta) signaling pathway (AID 1259378; active means well fitted inhibition curve with a large enough effect in the signal ratio in the repeat runs, not every such curve was filed as active; the % refers to the signal ratio). The method in brief:
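ER-beta-UAS-bla HEK293T cells in 2% charcoal-stripped FBS medium treated with compound plus 1nM final 17-beta-estradiol for 16 hr at 37C. Beta-lactamase reporter read by FRET substrate fluorescence after 2 hours at room temperature.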

The nature of test [18]: qHTS assay to identify small molecule phospholipidosis (PLD) inducers (AID 1259344; active means well fitted curve in the direction sought with a large enough effect; an effect the other way counts as inactive or inconclusive). The method in brief:
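Read-out is LipidTOX Red fluorescence (ex 595/em 615) imaged in HepG2 cells after 24 h compound exposure at 37 C, with Hoechst nuclear counterstain (ex 352/em 461) allowing per-cell normalisation.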

Test [19] addresses Androgen receptor (Homo sapiens) (UniProt P10275). As to the kind of experiment: qHTS assay to identify small molecule agonists of the androgen receptor (AR) signaling pathway in the presence of an antagonist (AID 1259381; calls by dose curve; further: nearly all actives have a fitted effect of over 15% in size). The method in brief: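 Reporter-gene luminescence from MDA-kb2 cells exposed 16hr at 37C (0% CO2) to 15-point compound titrations with 3.0uM final nilutamide as AR antagonist.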

Thyrotropin receptor (Homo sapiens), sequence (P16473 whole entry, looked up): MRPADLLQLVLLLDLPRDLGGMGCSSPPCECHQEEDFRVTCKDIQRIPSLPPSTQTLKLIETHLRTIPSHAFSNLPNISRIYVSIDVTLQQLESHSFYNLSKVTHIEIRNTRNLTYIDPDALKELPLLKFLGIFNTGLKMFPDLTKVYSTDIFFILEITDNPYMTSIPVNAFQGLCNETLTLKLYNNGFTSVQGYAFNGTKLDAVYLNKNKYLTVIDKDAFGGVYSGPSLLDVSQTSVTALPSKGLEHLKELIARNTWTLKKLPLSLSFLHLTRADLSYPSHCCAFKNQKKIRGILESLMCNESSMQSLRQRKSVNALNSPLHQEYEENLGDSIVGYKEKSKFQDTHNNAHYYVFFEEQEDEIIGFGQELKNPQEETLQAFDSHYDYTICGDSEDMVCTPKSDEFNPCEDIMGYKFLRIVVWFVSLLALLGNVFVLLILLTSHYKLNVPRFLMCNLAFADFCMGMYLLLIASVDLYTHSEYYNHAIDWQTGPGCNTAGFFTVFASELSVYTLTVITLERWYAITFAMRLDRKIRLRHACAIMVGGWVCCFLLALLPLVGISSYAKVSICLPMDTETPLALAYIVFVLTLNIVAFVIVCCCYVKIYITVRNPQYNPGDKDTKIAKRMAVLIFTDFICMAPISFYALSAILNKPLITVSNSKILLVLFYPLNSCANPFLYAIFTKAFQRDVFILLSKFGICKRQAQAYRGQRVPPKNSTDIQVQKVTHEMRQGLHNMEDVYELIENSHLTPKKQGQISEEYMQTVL
Estrogen receptor beta (Homo sapiens), sequence (Q92731 whole entry, looked up): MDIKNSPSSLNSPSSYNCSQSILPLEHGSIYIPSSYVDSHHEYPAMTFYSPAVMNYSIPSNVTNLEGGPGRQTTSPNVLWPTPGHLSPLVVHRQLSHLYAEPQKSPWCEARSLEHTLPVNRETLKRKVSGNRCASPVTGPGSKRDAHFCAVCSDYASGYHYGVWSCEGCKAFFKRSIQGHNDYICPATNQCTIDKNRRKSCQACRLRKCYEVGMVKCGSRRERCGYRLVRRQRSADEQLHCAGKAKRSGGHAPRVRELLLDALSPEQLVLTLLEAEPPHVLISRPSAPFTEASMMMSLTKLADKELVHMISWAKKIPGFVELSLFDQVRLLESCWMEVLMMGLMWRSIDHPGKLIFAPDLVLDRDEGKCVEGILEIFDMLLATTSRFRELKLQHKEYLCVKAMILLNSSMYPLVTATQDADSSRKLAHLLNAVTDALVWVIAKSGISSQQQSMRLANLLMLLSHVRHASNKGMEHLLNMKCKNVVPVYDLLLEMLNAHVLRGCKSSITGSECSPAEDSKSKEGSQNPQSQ
Androgen receptor (Homo sapiens), sequence (P10275 whole entry, looked up): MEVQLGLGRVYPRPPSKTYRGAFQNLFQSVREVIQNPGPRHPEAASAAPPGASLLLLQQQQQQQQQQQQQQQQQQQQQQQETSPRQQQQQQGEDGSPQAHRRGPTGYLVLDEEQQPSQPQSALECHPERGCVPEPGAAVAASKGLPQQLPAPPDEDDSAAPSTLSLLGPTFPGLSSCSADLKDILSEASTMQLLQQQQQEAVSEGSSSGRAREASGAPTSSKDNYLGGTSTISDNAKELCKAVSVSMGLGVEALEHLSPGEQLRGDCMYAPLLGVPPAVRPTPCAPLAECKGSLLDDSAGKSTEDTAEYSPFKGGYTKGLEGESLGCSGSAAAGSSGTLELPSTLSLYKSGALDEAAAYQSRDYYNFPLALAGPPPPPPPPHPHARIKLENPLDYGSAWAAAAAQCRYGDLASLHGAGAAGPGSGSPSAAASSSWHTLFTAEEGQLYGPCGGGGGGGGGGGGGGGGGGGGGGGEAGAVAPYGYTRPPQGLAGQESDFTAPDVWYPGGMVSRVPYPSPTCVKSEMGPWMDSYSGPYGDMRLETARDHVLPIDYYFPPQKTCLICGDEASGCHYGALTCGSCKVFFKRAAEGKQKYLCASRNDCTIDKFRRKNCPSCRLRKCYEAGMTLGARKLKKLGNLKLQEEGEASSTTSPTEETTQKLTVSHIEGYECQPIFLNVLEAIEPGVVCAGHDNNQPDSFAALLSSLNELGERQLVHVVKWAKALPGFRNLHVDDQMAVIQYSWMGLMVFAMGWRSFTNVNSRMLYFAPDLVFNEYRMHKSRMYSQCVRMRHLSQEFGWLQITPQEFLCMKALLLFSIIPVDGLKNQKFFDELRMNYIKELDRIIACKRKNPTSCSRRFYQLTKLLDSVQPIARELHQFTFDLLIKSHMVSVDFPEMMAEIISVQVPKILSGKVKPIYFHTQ

Regarding `CC(=O)C(Cl)Cl`, the result in [1], in [4] and in test [7] was inactive. The Potency result in test [2], in [3], in [5], in [6], in test [8] and in [9] was “inactive” throughout. Also, the Potency result in test [10], in test [11], in [12], in test [13], in test [14] and in [15] was “inactive” in each case.

Take `CCC/C(=N\OCC)C1=C(O)CC(CC(C)SCC)CC1=O` (configuration not stated): the result in test [1], in [4], in test [7] and in test [16] was inactive. The Potency entry in test [2], in test [3], in test [5], in test [17], in test [9] and in test [10] was “inactive” throughout. The Potency entry in test [11], in [12], in test [13] and in test [15] was “inactive” throughout. The Potency in test [8] was 30.8 µM (active).

For `O=C(Oc1ccc(Br)cc1)N1CCN2CCC1CC2`, the outcome in [1], in test [4] and in test [7] was inactive. Further, the Potency entry in test [2], in test [3], in test [5], in [6], in test [8] and in test [9] was “inactive” in each case. Moreover, the Potency result in test [10], in test [11], in [12], in [13], in [14] and in test [15] was “inactive” each time.

Take `OC(Cn1cncn1)(c1ccc(F)cc1)c1ccccc1F` (configuration not stated): the outcome in [1], in test [4] and in test [7] was inactive. Also, the Potency entry in [2], in test [5], in test [6], in test [8], in [17] and in test [9] was “inactive” throughout. For the same molecule, the Potency result in [10], in test [11], in test [12], in test [14] and in test [15] was “inactive” each time.

In the case of `CCCSP(=S)(OCC)Oc1ccc(Cl)cc1Cl` (configuration not stated), the outcome in test [1], in test [4] and in test [7] was inactive. The Potency entry in test [2], in test [3], in [5], in test [6], in [8] and in test [9] was “inactive” throughout. Besides, the Potency entry in test [10], in test [11], in test [13] and in [15] was “inactive” throughout.

For `O=C(CCCN1CCC(n2c(=O)[nH]c3ccccc32)CC1)c1ccc(F)cc1`, the outcome in test [1], in test [18], in test [4] and in [7] was inactive. The Potency entry in test [3], in test [5], in test [6], in test [19], in [11] and in [12] was “inactive” each time. Also, the Potency entry in test [13] and in test [15] was “inactive” each time.

Regarding `CC1(C)CON(Cc2ccccc2Cl)C1=O`, the result in [1], in test [4] and in [7] was inactive. In addition, the Potency result in [2], in test [5], in [6], in [17], in [9] and in test [10] was “inactive” each time. In addition, the Potency result in [11], in test [12], in test [13], in [14] and in [15] was “inactive” each time.

Turning to `Nc1cc2c3c(c1)C(c1ccccc1)=N[C@@H](NC(=O)c1cccnc1)C(=O)N3CC2`, the outcome in [1], in test [4], in test [7] and in test [16] was inactive. Further, the Potency entry in test [2], in [5], in test [6], in test [17], in [9] and in test [10] was “inactive” in each case. Besides, the Potency result in test [11], in [12], in test [13] and in test [15] was “inactive” throughout.
